Measurements from PubChem BioAssay.
Records with an inconclusive call do not appear. Calls of active or inactive are those of the source.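 How the source made its calls, unless noted: active means differentiation response of at least 50%, scaled between solvent and reference control, from cells with both markers; inactive means the rest.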

Assays:
[1] = yeast TOR pathway RPL19A-GFP modulators, primary screen, cell-based, S. cerevisiae, multiplex flow cytometry (AID 1862; in the data active means percent of DMSO control GFP below about 86%;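 further: lower values mimic rapamycin by blocking the RPL19A rise seen in DMSO cells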); conditions: S. cerevisiae RPL19A-GFP strain, flow cytometry fluorescence, 3 h; at 10 µM; stronger effect = lower value
[2] = modulators of MEP2-GFP levels in yeast, primary screen, S. cerevisiae, multiplex flow cytometry (AID 1867;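 active means GFP response, as percent of the DMSO control, above the screen-wide mean plus 3 SD, about 139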;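 further: median GFP channel fluorescence of barcode-gated MEP2-GFP cells measured by flow cytometry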); conditions: S. cerevisiae MEP2-GFP strain, 3 h, at 10 µM, stronger effect = higher value, 100% means same as DMSO wells
[3] = modulators of CIT2-GFP expression in yeast, primary screen, S. cerevisiae, GFP fusion, multiplex flow cytometry (AID 1870;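 active means percent response above a set limit, the screen-wide mean plus 3 SD, cut at about 130% in these data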;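 further: barcoded CIT2-GFP strain pooled with four other GFP strains with rapamycin as positive control; median GFP fluorescence per well over plate mean of DMSO wells so 100% = DMSO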); conditions: 3 h, at 10 µM, stronger effect = higher value
[4] = modulators of LAP4-GFP expression in yeast, primary screen, S. cerevisiae, multiplex flow cytometry (AID 1873;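 active means GFP signal, as percent of the solvent control, above the screen mean plus 3 SD, about 149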); conditions: 3 h, at 10 µM, stronger effect = higher value
[5] = modulators of AGP1-GFP expression in yeast TOR pathway, primary screen, cell-based, multiplex flow cytometry, S. cerevisiae (AID 1887;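 active means GFP signal above the screen-wide mean plus 3 SD, that is over about 124.5% of the solvent control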;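 further: AGP1-GFP fusion strain of S. cerevisiae within a five-strain barcoded multiplex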); conditions: 3 h, at 10 µM, stronger effect = higher value
[6] = inhibitors of CD8+ T cell-vesicle binding, pilot screen, LFA-1/ICAM-1 modulator project, MLPCN validation set, flow cytometry (AID 2523;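 active means response below a set limit, under 55% cells CD8-positive and vesicle-bound, and CD8 cells' 90th-percentile brightness under 279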;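 on vesicle binding response: mean PE anti-B7-1 fluorescence of CD8+ cells relative to row control; 100% = QL9-loaded vesicles with DMSO vehicle in the same plate row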); conditions: 2C mouse CD8+ T cells, at 7 µM, stronger effect = lower value; double positive events: measured here: CD8+/vesicle+ event percentage
[7] = target: Integrin beta-1 (Homo sapiens) + Integrin alpha-4 (Homo sapiens) (UniProt P13612+P05556); assay: inhibition of HUTS-21 binding to VLA-4, pilot screen, VLA-4 allosteric modulator project, U937 cells, HUTS-21 mAb, flow cytometry, validation set (AID 2674;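 active means inhibition above 50%, about 3 SD of the validation set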;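 further: antibody binding induced by the VLA-4 ligand LDV present at three times its Kd; 0% = LDV ligand with antibody and no compound and 100% = antibody without LDV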); conditions: HUTS-21 LIBS mAb binding, at 6.7 µM, stronger effect = higher value, binding induced by LDV ligand
[8] = superoxide lowering in aged yeast cells, pilot screen, validation compound set (AID 2706;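 active means superoxide response below 65% of plate, a cut near 3 SD across the whole screen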;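 further: yeast exposed to compound for one week at 30 degrees C before staining; 100% = mean of all compound wells on the same plate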); conditions: S. cerevisiae aging, superoxide DHE fluorescence; at 10 µM, stronger effect = lower value
[9] = target: Beta-adrenergic receptor kinase 1 (Homo sapiens) (UniProt P25098); assay: GRK2 binders displacing RNA aptamer, biochemical, validation, human GRK2, bead flow cytometry (AID 488806;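 active means aptamer binding inhibition above 30%, about 3 SD of noise from non-fluorescent compounds; inactive means inhibition at or below 30%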); conditions: bead-bound GRK2, FAM-aptamer displacement, at 10 µM, stronger effect = higher value
[10] = target: AP-2 complex subunit beta (Homo sapiens) (UniProt P63010); assay: inhibitors of arrestin peptide binding to AP2, pilot screen, biochemical, validation set, GST-AP2 beads, flow cytometry (AID 504541;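 active means inhibition above 54%, about 3 SD of non-fluorescent compounds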;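 further: AP2 carries R879A mutation and is captured from E. coli lysate; bead-bound FITC arrestin peptide fluorescence measuring arrestin peptide binding to AP2; 0% = DMSO wells and 100% = excess unlabeled arrestin peptide control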); conditions: FITC arrestin peptide, at 10 µM, stronger effect = higher value, AP2 beta2 appendage fragment, R879A mutant
[11] = yeast V-ATPase proton transport modulators, S. cerevisiae, pHLuorin, HTS validation (AID 504600; in the data active means response above about 15%;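 further: plate controls were DMSO for no effect and reference compound for full effect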); conditions: S. cerevisiae pHLuorin cytosolic pH, at 10 µM, stronger effect = higher value
[12] = tested on: anti-desmoglein-3 scFv antibody binding to human DSG3; assay: inhibitors of anti-DSG3 scFv binding to DSG3, pilot screen, biochemical, validation compound set, bead-based, flow cytometry (AID 588368;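 active means binding below the plate cutoff, the plate median minus 3 SD, with a reading above zero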;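 further: signal is the median channel fluorescence of bead-bound GFP antibody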); conditions: Protein G beads, DSG3-Fc, scFv-GFP binding, at 10 µM, stronger effect = lower value
[13] = inhibitors of fungal efflux pumps CDR1, CDR2, MDR1, pilot screen, validation compound set, multiplex, phenotypic (AID 588506;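 active means efflux inhibition above 0.42, the validation set average plus 4 SD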;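 further: Nile Red retained in cells so higher fluorescence means more efflux inhibition; 0 = negative control wells and 1 = enniatin B 25 µM full block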); conditions: S. cerevisiae pump-expressing triplex, Nile Red efflux flow cytometry; at 10 µM; stronger effect = higher value; the pumps come from Candida albicans
[14] = target: ATP-binding cassette sub-family B member 6 (Homo sapiens) (UniProt Q9NP58); assay: ABCB6 transporter inhibitors, pilot screen, K562-ABCB6 cells, flow cytometry, validation set (AID 588550;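 active means inhibition above the screen-wide mean plus 3 SD, about 51%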;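 further: 0% = DMSO wells and 100% = benzethonium chloride 70 µM positive control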); conditions: K562-ABCB6 porphyrin accumulation, 1 h, at 10 µM, stronger effect = higher value
[15] = promoters of myeloid differentiation in arrested cells, primary screen, cell-based, GFP/MAC1 double positive, flow cytometry, validation set (AID 588685); conditions: ER-HoxA9 marrow cells, stronger effect = higher value, normalized: vehicle 0, fulvestrant 100;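 further: compound exposure lasts four days before antibody staining and flow analysis; 0% = DMSO wells and 100% = 5 µM fulvestrant positive control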

Chain of AP-2 complex subunit beta (Homo sapiens) (P63010 whole entry, looked up, the tested form may be a part, one chain of several): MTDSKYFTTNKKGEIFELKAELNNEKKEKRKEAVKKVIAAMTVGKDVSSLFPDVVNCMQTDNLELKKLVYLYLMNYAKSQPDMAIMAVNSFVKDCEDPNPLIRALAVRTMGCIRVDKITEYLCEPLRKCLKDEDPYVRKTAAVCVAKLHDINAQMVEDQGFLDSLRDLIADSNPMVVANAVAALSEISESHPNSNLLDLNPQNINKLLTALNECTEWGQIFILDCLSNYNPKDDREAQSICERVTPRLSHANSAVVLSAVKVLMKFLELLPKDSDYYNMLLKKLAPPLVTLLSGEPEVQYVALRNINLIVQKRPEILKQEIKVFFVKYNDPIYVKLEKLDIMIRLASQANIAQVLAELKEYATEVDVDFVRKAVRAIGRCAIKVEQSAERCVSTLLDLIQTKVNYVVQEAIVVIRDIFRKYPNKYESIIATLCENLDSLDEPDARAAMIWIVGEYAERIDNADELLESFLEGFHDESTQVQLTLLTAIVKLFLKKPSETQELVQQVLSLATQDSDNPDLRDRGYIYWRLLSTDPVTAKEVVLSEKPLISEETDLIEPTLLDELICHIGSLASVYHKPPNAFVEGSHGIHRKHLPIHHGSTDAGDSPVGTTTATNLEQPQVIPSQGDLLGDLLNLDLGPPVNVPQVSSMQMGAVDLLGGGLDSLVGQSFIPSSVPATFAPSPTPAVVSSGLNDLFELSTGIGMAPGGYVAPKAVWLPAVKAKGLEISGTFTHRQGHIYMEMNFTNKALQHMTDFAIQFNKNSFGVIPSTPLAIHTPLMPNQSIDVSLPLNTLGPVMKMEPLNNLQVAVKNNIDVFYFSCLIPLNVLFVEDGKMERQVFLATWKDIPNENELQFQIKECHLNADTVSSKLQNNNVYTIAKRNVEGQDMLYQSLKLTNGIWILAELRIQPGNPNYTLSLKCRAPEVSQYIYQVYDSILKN
Chain of ATP-binding cassette sub-family B member 6 (Homo sapiens) (Q9NP58 whole entry, looked up): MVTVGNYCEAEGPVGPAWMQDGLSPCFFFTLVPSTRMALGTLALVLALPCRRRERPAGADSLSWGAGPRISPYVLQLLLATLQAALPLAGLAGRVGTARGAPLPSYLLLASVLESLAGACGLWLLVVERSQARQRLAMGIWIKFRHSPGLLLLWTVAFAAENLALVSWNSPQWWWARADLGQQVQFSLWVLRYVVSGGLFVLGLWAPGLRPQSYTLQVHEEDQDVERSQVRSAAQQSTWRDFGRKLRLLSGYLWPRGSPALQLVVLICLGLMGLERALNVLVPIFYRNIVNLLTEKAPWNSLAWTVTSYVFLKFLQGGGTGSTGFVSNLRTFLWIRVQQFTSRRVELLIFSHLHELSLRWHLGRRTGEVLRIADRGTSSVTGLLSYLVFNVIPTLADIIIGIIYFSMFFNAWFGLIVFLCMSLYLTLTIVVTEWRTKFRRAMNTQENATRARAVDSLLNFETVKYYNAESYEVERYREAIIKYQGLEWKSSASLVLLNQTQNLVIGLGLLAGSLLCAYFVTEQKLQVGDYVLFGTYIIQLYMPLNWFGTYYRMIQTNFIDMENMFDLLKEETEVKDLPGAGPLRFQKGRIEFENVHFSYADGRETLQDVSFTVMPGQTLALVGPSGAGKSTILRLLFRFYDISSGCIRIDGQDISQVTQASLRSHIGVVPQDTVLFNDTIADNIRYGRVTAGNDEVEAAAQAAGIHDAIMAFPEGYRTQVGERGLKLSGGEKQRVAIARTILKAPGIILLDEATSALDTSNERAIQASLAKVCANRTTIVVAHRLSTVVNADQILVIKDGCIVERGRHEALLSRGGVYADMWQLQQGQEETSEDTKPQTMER
Chain of Beta-adrenergic receptor kinase 1 (Homo sapiens) (P25098 whole entry, looked up): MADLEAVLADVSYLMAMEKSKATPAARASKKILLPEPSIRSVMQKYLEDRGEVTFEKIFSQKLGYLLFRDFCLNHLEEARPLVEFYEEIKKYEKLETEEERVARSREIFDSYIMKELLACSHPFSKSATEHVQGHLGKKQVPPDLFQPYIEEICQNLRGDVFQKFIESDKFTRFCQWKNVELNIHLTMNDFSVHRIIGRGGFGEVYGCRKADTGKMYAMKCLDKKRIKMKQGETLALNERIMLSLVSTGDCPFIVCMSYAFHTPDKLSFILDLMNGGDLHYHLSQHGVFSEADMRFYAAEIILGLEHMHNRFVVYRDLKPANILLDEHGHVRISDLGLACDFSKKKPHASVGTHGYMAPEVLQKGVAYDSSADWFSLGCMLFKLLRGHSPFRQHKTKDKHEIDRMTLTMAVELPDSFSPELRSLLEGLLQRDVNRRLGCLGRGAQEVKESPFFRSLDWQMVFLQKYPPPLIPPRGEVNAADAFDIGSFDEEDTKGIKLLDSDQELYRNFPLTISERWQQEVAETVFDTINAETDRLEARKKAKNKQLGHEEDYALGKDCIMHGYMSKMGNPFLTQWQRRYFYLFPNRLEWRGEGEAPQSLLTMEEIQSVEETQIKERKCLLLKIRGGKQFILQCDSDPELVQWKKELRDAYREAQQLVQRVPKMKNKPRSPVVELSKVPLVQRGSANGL
Chain of Integrin beta-1 (Homo sapiens) + Integrin alpha-4 (Homo sapiens) (P05556 whole entry, looked up): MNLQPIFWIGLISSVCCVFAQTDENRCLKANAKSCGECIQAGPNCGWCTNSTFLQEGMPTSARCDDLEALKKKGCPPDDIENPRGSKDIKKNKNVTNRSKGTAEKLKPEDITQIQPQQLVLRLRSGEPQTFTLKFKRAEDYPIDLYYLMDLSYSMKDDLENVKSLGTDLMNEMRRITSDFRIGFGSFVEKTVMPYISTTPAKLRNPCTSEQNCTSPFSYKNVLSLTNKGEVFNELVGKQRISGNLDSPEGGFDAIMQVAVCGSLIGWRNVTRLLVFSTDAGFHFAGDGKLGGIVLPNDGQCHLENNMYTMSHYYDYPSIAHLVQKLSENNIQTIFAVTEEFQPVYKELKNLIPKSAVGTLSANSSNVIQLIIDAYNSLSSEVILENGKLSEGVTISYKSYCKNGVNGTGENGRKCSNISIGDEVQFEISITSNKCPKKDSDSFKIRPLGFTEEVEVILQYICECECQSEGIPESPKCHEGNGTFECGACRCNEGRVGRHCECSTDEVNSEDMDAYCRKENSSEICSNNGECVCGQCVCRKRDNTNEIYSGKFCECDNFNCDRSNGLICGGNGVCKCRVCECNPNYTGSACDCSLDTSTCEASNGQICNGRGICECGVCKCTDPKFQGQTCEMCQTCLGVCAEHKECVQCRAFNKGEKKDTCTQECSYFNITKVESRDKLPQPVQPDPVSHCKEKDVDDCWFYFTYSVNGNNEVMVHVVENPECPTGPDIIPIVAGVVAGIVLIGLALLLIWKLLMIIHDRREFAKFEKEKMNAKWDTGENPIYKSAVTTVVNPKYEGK
Chain of Integrin beta-1 (Homo sapiens) + Integrin alpha-4 (Homo sapiens) (P13612 whole entry, looked up): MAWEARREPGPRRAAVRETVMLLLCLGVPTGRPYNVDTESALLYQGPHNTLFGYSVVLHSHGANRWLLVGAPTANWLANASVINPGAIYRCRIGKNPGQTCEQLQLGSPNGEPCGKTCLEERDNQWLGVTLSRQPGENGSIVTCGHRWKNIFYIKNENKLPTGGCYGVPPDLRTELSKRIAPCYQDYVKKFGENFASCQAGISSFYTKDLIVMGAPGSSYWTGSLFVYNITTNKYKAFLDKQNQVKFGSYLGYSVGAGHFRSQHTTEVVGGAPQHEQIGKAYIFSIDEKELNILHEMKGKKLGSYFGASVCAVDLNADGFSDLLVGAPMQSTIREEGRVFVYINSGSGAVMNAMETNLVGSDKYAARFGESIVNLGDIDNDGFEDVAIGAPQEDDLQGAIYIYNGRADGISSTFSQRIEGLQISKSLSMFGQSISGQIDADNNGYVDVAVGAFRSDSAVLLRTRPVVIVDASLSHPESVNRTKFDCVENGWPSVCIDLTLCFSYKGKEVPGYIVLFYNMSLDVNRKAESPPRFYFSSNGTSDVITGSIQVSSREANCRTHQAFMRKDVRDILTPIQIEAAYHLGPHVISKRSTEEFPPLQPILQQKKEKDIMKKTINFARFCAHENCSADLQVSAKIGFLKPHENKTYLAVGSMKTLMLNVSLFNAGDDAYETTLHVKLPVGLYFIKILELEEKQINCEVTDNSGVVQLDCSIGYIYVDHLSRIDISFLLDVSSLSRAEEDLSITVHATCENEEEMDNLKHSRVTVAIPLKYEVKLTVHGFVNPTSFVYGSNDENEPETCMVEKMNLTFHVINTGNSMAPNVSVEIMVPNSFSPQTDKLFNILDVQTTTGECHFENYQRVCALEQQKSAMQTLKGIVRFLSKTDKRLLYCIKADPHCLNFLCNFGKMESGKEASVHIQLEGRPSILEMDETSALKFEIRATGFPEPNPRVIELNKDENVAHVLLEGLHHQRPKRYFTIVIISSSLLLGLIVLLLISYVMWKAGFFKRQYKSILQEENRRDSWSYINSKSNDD

SMILES	percent of DMSO control GFP [1]	GFP response vs DMSO [2]	percent response of DMSO control [3]	GFP response vs DMSO [4]	GFP response, % of DMSO [5]	double positive events [6]	vesicle binding response [6]	inhibition [7]	superoxide response (% of plate) [8]	aptamer binding inhibition [9]	inhibition [10]	response [11]	binding (% of control) [12]	efflux inhibition (fraction of control) [13]	inhibition [14]	differentiation response [15]
COC(=O)c1cc(OC)c(OC)c(OC)c1[N+](=O)[O-]	103% (inactive)	97.9% (inactive)	107% (inactive)	108% (inactive)	105% (inactive)	58.1%	186% (inactive)	-0.24% (inactive)	107% (inactive)	4% (inactive)	-11.6% (inactive)	39.5% (active)	99% (inactive)	0.14 (inactive)	3% (inactive)	-21.2% (inactive)
CCN(Cc1ccncc1)Cc1nc(Cc2ccccc2Cl)no1	95.8% (inactive)	98.9% (inactive)	102% (inactive)	95.4% (inactive)	94.2% (inactive)	53.4%	164% (inactive)	-12.4% (inactive)	111% (inactive)	2% (inactive)	8.49% (inactive)	2.76% (inactive)	101% (inactive)	0.25 (inactive)	7% (inactive)	-27.6% (inactive)
C[N+]12CCCCC1C(COC(=O)c1ccc3c(c1)OCO3)CCC2 (centres undefined)	97.6% (inactive)	96.9% (inactive)	97.9% (inactive)	85.3% (inactive)	93.9% (inactive)	62%	116% (inactive)	10.9% (inactive)	99.1% (inactive)	5% (inactive)	-3.8% (inactive)	1.26% (inactive)	96.7% (inactive)	0.14 (inactive)	12% (inactive)	-19.6% (inactive)
O=C(CCCCC(=O)NC1CCCC1)NC1CCCC1	96.8% (inactive)	102% (inactive)	105% (inactive)	95.4% (inactive)	93.7% (inactive)	53.7%	181% (inactive)	10% (inactive)	103% (inactive)	0% (inactive)	3.46% (inactive)	3.11% (inactive)	102% (inactive)	0.29 (inactive)	6% (inactive)	-11.5% (inactive)
CC(C)Cc1cc(C(=O)N2CCC(N3CCC(C(=O)N4CCCC4)CC3)CC2)n[nH]1	100% (inactive)	89.7% (inactive)	109% (inactive)	96.4% (inactive)	102% (inactive)	47.5%	191% (inactive)	-2.11% (inactive)	102% (inactive)	-3% (inactive)	3.03% (inactive)	1.07% (inactive)	107% (inactive)	-0.16 (inactive)	3% (inactive)	-27.6% (inactive)
COC1=CC(=O)CC(C)C12Oc1c(Cl)c(OC)cc(OC)c1C2=O (centres undefined)	105% (inactive)	99.9% (inactive)	107% (inactive)	103% (inactive)	98.7% (inactive)	42.3%	131% (inactive)	8.15% (inactive)	97.4% (inactive)	-1% (inactive)	14.5% (inactive)	0.18% (inactive)	95.9% (inactive)	-0.09 (inactive)	8% (inactive)	-14.7% (inactive)
CC(=O)O[C@H]1C(=O)[C@@]2(C)[C@H]([C@H](OC(=O)c3ccccc3)[C@]3(O)C[C@H](OC(=O)[C@H](O)C(NC(=O)c4ccccc4)c4ccccc4)C(C)=C1C3(C)C)[C@]1(OC(C)=O)CO[C@@H]1C[C@@H]2O (some centres undefined)	106% (inactive)	99.9% (inactive)	103% (inactive)	90.3% (inactive)	97.3% (inactive)	55.6%	162% (inactive)	5.36% (inactive)	99% (inactive)	3% (inactive)	2.22% (inactive)	-2.34% (inactive)	94.6% (inactive)	0.63 (active)	7% (inactive)	9.49% (inactive)
c1ccc2c3c(c(CN4CCCCC4)cc2c1)COC3	109% (inactive)	116% (inactive)	127% (active)	122% (inactive)	104% (inactive)	38%	176% (inactive)	-8.64% (inactive)	116% (inactive)	-6% (inactive)	-17.7% (inactive)	4.2% (inactive)	107% (inactive)	-0.12 (inactive)	11% (inactive)	-14.7% (inactive)
CCOc1cc2oc(=O)c3c(c2cc1Cl)CCC3	104% (inactive)	99.9% (inactive)	102% (inactive)	111% (inactive)	107% (inactive)	51.1%	165% (inactive)	-6.77% (inactive)	109% (inactive)	1% (inactive)	-15.2% (inactive)	-4.08% (inactive)	103% (inactive)	-0.05 (inactive)	6% (inactive)	-11.5% (inactive)
